Measurements published in PubChem BioAssay (EPA / NIEHS).
Inconclusive results are not listed. Calls of active or inactive are those of the source. How the source made its calls, unless noted: active means hit-call score of the fitted dose curve at least 0.9, where 1 is the maximum; inactive means score below 0.9.

Key:
[1] = ATG_PBREM_CIS: Attagene CIS-FACTORIAL HepG2 Assay for human Phenobarbital-responsive Enhancer Module (PBREM) (AID 2282955); details: HepG2 PBREM cis-reporter, Attagene multiplexed transcription; actives raise or lower the signal
Summary of the method: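 Readout: reporter mRNA, fluorescent RT-PCR fragments separated by capillary electrophoresis. System: HepG2 transiently transfected with cis-regulated reporter units. Exposure: 24 h. Analysis: bidirectional, DMSO baseline.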

[2] = target: Paired box protein Pax-6 (Homo sapiens) (UniProt P26367); test: ATG_Pax6_CIS: Attagene CIS-FACTORIAL HepG2 Assay for human Paired Box 6 (PAX6) (AID 2282956); details: HepG2 CIS-FACTORIAL PAX6 reporter transcription, RNA readout; actives raise or lower the signal
Sequence of Paired box protein Pax-6 (Homo sapiens) (P26367 whole entry, looked up): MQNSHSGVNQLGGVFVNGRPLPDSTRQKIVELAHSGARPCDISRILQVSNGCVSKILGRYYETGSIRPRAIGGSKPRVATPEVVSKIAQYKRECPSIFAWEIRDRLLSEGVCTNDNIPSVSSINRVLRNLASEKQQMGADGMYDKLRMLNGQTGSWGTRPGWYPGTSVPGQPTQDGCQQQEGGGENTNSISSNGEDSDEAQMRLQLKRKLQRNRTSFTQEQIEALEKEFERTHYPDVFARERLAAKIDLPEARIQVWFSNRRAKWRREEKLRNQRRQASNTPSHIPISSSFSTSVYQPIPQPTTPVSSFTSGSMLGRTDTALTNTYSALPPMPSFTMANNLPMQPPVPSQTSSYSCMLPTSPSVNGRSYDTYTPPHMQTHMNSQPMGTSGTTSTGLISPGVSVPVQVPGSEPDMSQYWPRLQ
Summary of the method: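 Transient MRTU transfection of HepG2 → compound exposure 24 h → TriZol RNA, oligo(dT) RT → PCR, 6-FAM primer extension, HpaI cut → capillary electrophoresis; activity fitted both directions against DMSO.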

[3] = ATG_PXRE_CIS: Attagene CIS-FACTORIAL HepG2 Assay for human Pregnane X Receptor Element (PXRE) (AID 2282957); details: HepG2 Attagene CIS-FACTORIAL PXRE reporter, mRNA; actives raise or lower the signal
Summary of the method: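 HepG2 cells transiently transfected with cis-regulated multiple reporter transcription units; endogenous factor activity measured as reporter mRNA 24 h after dosing. RT-PCR, fluorescent primer extension, HpaI digestion, capillary electrophoresis; bidirectional fit versus DMSO baseline.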

[4] = ATG_PPRE_CIS: Attagene CIS-FACTORIAL HepG2 Assay for human Peroxisome Proliferator-activated Response Element (PPRE) (AID 2282958); details: HepG2 PPRE cis-element reporter, Attagene transcription factor profiling; actives raise or lower the signal
Summary of the method: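 After human HepG2 hepatoma cells were transiently transfected with cis-promoter reporter constructs, they were exposed to test chemicals for 24 hours. Reporter RNA was then reverse-transcribed, PCR-amplified, FAM-labeled, HpaI-digested and quantified by capillary electrophoresis.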

[5] = ATG_RORE_CIS: Attagene CIS-FACTORIAL HepG2 Assay for human RAR-related Orphan Receptor Element (RORE) (AID 2282959); details: HepG2 Attagene cis-factorial RORE reporter, mRNA; actives raise or lower the signal
Summary of the method: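 Measured here: transcript induction of a cis-regulated reporter in HepG2 cells transiently transfected via FuGene 6. After 24 h, RNA was processed by RT-PCR and fluorescent capillary electrophoresis; DMSO defined baseline activity.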

[6] = ATG_Sox_CIS: Attagene CIS-FACTORIAL HepG2 Assay for human SRY-box transcription factor (SOX) (AID 2282960); details: HepG2 Attagene cis-factorial SOX reporter, mRNA; actives raise or lower the signal
Summary of the method: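 Using transiently transfected HepG2 cells, reporter transcription driven by cis elements was assessed 24 h after dosing. Signal was fluorescence of capillary-separated RT-PCR products, with DMSO defining baseline activity.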

[7] = target: Transcription factor Sp1 (Homo sapiens) (UniProt P08047); test: ATG_Sp1_CIS: Attagene CIS-FACTORIAL HepG2 Assay for human Specificity Protein 1 (Sp1) (AID 2282961); details: HepG2 Sp1 cis-reporter transcription, actives raise or lower the signal
Sequence of Transcription factor Sp1 (Homo sapiens) (P08047 whole entry, looked up): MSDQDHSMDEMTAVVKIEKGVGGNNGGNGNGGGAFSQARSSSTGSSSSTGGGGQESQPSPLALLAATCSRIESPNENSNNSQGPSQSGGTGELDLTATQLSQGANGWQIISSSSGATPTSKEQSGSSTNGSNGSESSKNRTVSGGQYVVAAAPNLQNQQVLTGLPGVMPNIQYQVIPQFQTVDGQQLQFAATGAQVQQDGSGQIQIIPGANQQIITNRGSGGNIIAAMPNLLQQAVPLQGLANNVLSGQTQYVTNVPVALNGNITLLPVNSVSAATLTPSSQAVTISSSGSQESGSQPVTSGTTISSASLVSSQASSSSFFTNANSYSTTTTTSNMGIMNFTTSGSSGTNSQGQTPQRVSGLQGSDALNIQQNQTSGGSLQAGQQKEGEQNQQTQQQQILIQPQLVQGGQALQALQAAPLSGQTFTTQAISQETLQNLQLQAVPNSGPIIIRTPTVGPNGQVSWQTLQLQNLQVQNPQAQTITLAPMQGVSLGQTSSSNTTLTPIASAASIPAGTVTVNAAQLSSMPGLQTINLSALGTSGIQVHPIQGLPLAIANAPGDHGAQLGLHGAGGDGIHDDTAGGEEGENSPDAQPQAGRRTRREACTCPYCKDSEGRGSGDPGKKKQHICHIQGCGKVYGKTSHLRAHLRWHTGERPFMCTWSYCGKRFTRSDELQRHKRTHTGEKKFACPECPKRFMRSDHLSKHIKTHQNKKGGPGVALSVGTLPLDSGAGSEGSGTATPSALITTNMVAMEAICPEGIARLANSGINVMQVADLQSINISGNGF
Summary of the method: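 After transient transfection of HepG2 cells with cis-promoter reporter units and 24 h chemical treatment, reporter transcripts were quantified by RT-PCR and capillary electrophoresis fluorescence. Gain- and loss-of-signal fitted against DMSO.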

[8] = ATG_SREBP_CIS: Attagene CIS-FACTORIAL HepG2 Assay for human Sterol Regulatory Element Binding (SREBP) (AID 2282962); details: HepG2 Attagene cis-factorial SREBP reporter, mRNA; actives raise or lower the signal
Summary of the method: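 Transfected HepG2 (cis-regulated reporter library, endogenous TFs) → compound 24 h → total RNA → oligo(dT) RT → reporter-specific PCR → FAM primer extension, HpaI cut → CE fluorescence. Fit bidirectional vs DMSO.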

[9] = target: Signal transducer and activator of transcription 3 (Homo sapiens) (UniProt P40763); test: ATG_STAT3_CIS: Attagene CIS-FACTORIAL HepG2 Assay for human Signal Transducer and Activator of Transcription 3 (STAT3) (AID 2282963); details: HepG2, Attagene cis-factorial STAT3 reporter transcription; actives raise or lower the signal
Sequence of Signal transducer and activator of transcription 3 (Homo sapiens) (P40763 whole entry, looked up): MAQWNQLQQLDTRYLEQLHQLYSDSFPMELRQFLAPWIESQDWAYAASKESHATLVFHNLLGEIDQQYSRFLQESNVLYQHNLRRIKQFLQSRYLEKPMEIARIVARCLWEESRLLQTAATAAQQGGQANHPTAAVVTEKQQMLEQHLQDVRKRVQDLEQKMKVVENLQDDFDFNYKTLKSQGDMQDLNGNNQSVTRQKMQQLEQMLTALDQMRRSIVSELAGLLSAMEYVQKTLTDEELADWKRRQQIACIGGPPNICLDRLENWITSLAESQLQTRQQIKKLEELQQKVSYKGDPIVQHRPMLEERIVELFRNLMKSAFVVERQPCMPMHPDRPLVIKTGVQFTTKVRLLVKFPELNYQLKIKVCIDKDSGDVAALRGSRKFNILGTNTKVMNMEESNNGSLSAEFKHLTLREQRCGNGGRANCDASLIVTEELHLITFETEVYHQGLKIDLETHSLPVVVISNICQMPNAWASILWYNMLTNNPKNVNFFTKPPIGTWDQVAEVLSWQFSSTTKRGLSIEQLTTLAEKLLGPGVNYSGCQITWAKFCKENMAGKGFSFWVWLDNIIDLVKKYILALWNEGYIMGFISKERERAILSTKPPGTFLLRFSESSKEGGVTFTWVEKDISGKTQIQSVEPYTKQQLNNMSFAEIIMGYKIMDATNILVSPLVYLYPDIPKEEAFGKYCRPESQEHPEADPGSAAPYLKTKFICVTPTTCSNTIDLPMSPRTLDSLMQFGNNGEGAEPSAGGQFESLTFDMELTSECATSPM
Summary of the method: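 HepG2 cells transiently transfected with multiple cis-element-driven reporter units report endogenous transcription factor activity. After 24 h compound exposure, reporter mRNA is measured by RT-PCR, 6-FAM labelling, HpaI digestion and capillary electrophoresis. Fitted bidirectionally versus DMSO.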

[10] = ATG_TA_CIS: Attagene CIS-FACTORIAL HepG2 Assay for human TA Basal Promoter (AID 2282964); details: HepG2 Attagene CIS-factorial TA basal promoter reporter; actives raise or lower the signal
Summary of the method: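 HepG2 cells transiently transfected with multiplexed cis-promoter reporter units, dosed 24 h. Reporter mRNA measured by RT-PCR, 6-FAM labelling, HpaI digestion and capillary electrophoresis; bidirectional fit versus DMSO baseline, serving as background control.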

[11] = ATG_TCF_b_cat_CIS: Attagene CIS-FACTORIAL HepG2 Assay for human T-Cell-Factor with beta-catenin (TCF/b-cat) (AID 2282965); details: HepG2 TCF/beta-catenin cis-reporter transcription, actives raise or lower the signal
Summary of the method: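 HepG2, transient MRTU transfection, cis-element-driven reporters (endogenous TFs). 24 h compound exposure. Readout: reporter mRNA by RT-PCR + 6-FAM primer extension, HpaI digest, capillary electrophoresis. Gain/loss fit vs DMSO baseline.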

[12] = ATG_TAL_CIS: Attagene CIS-FACTORIAL HepG2 Assay for human TAL Basal Promoter (AID 2282966); details: HepG2 Attagene cis-factorial TAL promoter reporter; actives raise or lower the signal;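 further: background control endpoint measuring basal TAL promoter reporter mRNA not a specific factor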
Summary of the method: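 HepG2 cells were transiently transfected with promoter-driven multiplexed reporter units and dosed for 24 h. Reporter mRNA was measured by RT-PCR with capillary electrophoresis fluorescence; bidirectional fits used DMSO as baseline, serving as a background control.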

[13] = ATG_TGFb_CIS: Attagene CIS-FACTORIAL HepG2 Assay for human Transforming Growth Factor (TGF) (AID 2282967); details: HepG2 Attagene CIS TGFb reporter, mRNA transcription; actives raise or lower the signal
Summary of the method: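 HepG2 cells transiently transfected with cis-promoter-driven multiplexed reporter units; 24 h compound exposure. Reporter mRNA measured by RT-PCR, 6-FAM labeling, HpaI digestion and capillary electrophoresis; bidirectional fit versus DMSO baseline.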

[14] = ATG_VDRE_CIS: Attagene CIS-FACTORIAL HepG2 Assay for human Vitamin D Receptor Element (VDRE) (AID 2282968); details: HepG2 VDRE cis-reporter transcription, actives raise or lower the signal
Summary of the method: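 Transiently transfected HepG2 cells carrying cis-regulated reporter transcription units were exposed for 24 h. Reporter mRNA was measured by RT-PCR with fluorescent labelling and capillary electrophoresis, and fitted in both directions against DMSO.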

[15] = target: Estrogen receptor (Homo sapiens) (UniProt P03372); test: ATG_ERa_TRANS: Attagene TRANS-FACTORIAL HepG2 Assay for human Estrogen Receptor alpha (ERa) (AID 2282970; active means hit-call score of the fitted dose curve at least 0.9, where 1 is the maximum); details: HepG2 Attagene TRANS ERa GAL4 reporter, mRNA
Sequence of Estrogen receptor (Homo sapiens) (P03372 whole entry, looked up, the tested form may be a part): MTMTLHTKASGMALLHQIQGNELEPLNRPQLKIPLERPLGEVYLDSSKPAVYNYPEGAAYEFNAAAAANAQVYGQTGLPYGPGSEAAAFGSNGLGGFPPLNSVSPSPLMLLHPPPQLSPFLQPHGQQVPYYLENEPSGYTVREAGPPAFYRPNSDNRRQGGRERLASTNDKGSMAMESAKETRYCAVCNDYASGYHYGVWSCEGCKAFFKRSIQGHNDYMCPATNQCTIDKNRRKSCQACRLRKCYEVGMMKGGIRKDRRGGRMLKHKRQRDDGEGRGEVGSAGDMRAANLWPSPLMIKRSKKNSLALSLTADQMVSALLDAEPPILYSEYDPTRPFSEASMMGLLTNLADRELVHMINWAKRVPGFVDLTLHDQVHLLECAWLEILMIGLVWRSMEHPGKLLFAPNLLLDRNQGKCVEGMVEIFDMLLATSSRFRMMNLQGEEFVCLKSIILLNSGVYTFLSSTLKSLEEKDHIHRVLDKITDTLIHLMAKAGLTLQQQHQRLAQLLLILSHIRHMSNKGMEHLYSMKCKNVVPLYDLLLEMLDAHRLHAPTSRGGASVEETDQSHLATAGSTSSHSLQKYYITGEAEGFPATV
Summary of the method: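 HepG2 cells transiently transfected with multiplexed GAL4-UAS reporter units; ERa activity read via exogenous chimeric NR-Gal4 protein. After 24 hour compound exposure, reporter mRNA measured by RT-PCR with 6-FAM labelling and capillary electrophoresis; gain-of-signal fitted relative to DMSO.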

[16] = target: X-box-binding protein 1 (Homo sapiens) (UniProt P17861); test: ATG_Xbp1_CIS: Attagene CIS-FACTORIAL HepG2 Assay for human X-box Binding Protein 1 (XBP1) (AID 2282972); details: HepG2 XBP1 cis-element reporter, Attagene multiplex; actives raise or lower the signal
Sequence of X-box-binding protein 1 (Homo sapiens) (P17861 whole entry, looked up): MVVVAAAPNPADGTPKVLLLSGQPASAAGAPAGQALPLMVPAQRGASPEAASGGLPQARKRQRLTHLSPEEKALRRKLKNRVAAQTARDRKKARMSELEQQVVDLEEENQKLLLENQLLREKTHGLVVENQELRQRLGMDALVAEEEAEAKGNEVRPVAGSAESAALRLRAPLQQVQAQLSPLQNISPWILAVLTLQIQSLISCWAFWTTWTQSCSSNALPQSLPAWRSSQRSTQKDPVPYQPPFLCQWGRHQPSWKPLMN
Summary of the method: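 HepG2, transient MRTU transfection (cis-promoter driven), 24 h compound exposure. Total RNA → oligo(dT) RT → PCR → 6-FAM labeling → HpaI cut → CE. Bidirectional fit vs DMSO.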

[17] = target: Nuclear receptor subfamily 1 group I member 3 (Homo sapiens) (UniProt Q14994); test: ATG_CAR_TRANS: Attagene TRANS-FACTORIAL HepG2 Assay for human Constitutive Androstane Receptor (CAR) (AID 2282969; active means hit-call score of the fitted dose curve at least 0.9, where 1 is the maximum;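 further: activators raise reporter mRNA above DMSO so AC50 marks induction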); details: HepG2 Attagene TRANS-FACTORIAL CAR reporter
Sequence of Nuclear receptor subfamily 1 group I member 3 (Homo sapiens) (Q14994 whole entry, looked up, the tested form may be a part): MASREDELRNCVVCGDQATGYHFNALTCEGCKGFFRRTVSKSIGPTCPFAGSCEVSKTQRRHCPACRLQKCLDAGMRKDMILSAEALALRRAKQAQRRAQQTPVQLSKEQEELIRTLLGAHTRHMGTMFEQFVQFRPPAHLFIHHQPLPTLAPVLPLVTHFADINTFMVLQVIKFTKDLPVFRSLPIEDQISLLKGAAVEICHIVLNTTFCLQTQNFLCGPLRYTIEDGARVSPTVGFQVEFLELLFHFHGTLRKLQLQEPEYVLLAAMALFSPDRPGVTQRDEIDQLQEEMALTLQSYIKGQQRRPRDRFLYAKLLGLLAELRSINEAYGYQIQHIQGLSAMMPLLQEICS
Summary of the method: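 HepG2 cells transiently transfected with GAL4-UAS reporter units; TRANS format reads activity of exogenous chimeric NR-Gal4 protein. After 24 h dosing, reporter mRNA quantified by RT-PCR, 6-FAM labelling and capillary electrophoresis; gain of signal fitted against DMSO.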

[18] = target: Steroid hormone receptor ERR1 (Homo sapiens) (UniProt P11474); test: ATG_ERRa_TRANS: Attagene TRANS-FACTORIAL HepG2 Assay for human Estrogen-Related Receptor alpha (ERRa) (AID 2282971; active means hit-call score of the fitted dose curve at least 0.9, where 1 is the maximum); details: HepG2 Attagene TRANS reporter, ERRa transactivation
Sequence of Steroid hormone receptor ERR1 (Homo sapiens) (P11474 whole entry, looked up, the tested form may be a part): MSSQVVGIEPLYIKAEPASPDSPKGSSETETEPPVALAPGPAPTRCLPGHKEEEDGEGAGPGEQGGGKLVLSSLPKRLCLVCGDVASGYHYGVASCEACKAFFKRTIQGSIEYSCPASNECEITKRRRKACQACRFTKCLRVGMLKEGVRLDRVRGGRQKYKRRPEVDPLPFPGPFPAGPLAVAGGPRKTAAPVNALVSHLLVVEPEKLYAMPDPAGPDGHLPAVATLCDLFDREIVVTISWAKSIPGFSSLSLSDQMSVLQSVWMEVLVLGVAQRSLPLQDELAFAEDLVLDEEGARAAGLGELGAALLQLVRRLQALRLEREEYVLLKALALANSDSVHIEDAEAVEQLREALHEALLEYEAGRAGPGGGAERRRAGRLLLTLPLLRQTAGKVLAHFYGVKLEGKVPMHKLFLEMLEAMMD
Summary of the method: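 HepG2 cells transiently transfected with multiplexed GAL4-UAS reporter units reading chimeric ERRa-Gal4 activity; 24 h compound exposure. Reporter mRNA measured by RT-PCR, 6-FAM labelling, HpaI digest and capillary electrophoresis; gain of signal fitted versus DMSO baseline.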

[19] = ATG_M_19_TRANS: Attagene TRANS-FACTORIAL HepG2 Assay for M19 Transcription Factor (Internal Marker) (AID 2282974; active means hit-call score of the fitted dose curve at least 0.9, where 1 is the maximum); details: HepG2 Attagene TRANS-FACTORIAL M19 internal marker reporter
Summary of the method: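 Gain-of-signal in reporter mRNA, relative to DMSO, was scored from capillary electrophoresis fluorescence. HepG2 cells carried transiently transfected multiple reporter transcription units and were incubated with test chemicals for 24 h.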

[20] = target: Androgen receptor (Homo sapiens) (UniProt P10275); test: ATG_AR_TRANS: Attagene TRANS-FACTORIAL HepG2 Assay for human Androgen Receptor (AR) (AID 2282973; active means hit-call score of the fitted dose curve at least 0.9, where 1 is the maximum); details: HepG2 Attagene TRANS-FACTORIAL AR reporter transcription
Sequence of Androgen receptor (Homo sapiens) (P10275 whole entry, looked up, the tested form may be a part): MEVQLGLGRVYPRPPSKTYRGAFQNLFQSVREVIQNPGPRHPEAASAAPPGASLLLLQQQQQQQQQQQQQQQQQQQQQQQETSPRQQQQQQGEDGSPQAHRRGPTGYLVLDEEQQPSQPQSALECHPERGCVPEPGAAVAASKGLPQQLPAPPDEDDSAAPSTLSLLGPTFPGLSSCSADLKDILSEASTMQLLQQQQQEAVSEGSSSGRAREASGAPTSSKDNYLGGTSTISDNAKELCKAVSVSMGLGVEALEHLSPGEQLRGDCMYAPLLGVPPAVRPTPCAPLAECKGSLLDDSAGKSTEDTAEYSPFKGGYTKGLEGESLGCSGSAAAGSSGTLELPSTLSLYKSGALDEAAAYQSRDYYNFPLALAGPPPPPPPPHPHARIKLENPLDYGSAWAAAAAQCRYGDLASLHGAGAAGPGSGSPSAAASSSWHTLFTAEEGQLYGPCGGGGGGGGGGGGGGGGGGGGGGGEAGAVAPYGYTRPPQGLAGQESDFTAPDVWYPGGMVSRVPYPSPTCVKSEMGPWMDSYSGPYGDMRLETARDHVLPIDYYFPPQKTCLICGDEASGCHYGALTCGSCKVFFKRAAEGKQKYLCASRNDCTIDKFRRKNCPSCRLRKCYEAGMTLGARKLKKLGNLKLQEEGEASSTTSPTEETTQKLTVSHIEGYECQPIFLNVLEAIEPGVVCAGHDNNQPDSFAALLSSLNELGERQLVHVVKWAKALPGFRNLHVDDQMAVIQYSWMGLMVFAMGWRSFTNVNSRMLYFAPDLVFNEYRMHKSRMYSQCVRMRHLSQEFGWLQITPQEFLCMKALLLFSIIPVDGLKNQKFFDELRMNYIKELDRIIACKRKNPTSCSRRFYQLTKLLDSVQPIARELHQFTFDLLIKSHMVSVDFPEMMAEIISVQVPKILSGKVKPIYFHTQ
Summary of the method: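 HepG2 cells transiently transfected with multiplexed GAL4-UAS reporter units and chimeric NR-Gal4 fusion; 24 h compound exposure. Reporter mRNA measured by RT-PCR, 6-FAM labelling, HpaI digestion and capillary electrophoresis; gain-of-signal fitted relative to DMSO baseline.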

Measured: AC50

COC(=O)NC(=S)Nc1ccccc1NC(=S)NC(=O)OC
active: [1] 21.3 µM | [3] 7.61 µM | [4] 34 µM | [14] 50 µM
not listed: [17] | [18] | [19] | [20]
inactive: all other assays above

CCOc1cc(C(C)(C)C)ccc1C1COC(c2c(F)cccc2F)=N1 (stereo unspecified)
active: [3] 0.593 µM | [14] 1.36 µM
not listed: [20]
inactive: all other assays above

O=P(O)(O)CCCl
not listed: [17] | [18] | [19] | [20]
inactive: all other assays above

CC(C)N1C(=O)N(c2ccccc2)CSC1=NC(C)(C)C
active: [3] 0.666 µM
not listed: [18]
inactive: all other assays above

CCOc1nc(C(Cl)(Cl)Cl)ns1
active: [3] 33.5 µM | [5] 70.3 µM
not listed: [20]
inactive: all other assays above

COCc1cnc(C2=NC(C)(C(C)C)C(=O)N2)c(C(=O)O)c1 (stereo unspecified)
not listed: [15] | [18] | [19]
inactive: all other assays above
